# Compounds with a hit are over-represented: about 8.1% of the library has one in this group of screens.
# Gal4-VP16 FLuc: inhibits Gal4-VP16 luciferase reporter, ROR gamma counter-screen; Drosophila S2 Gal4-VP16 UAS-luciferase, luminescence, 20 h; Potency, µM (highest dose often 53.6 µM), for the others: at the top dose activity, negative = inhibition, actives largely listed as inhibitors; 3.5% of 310,000 active; AID 2546;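 further: Gal4-VP16 expression switched on by copper sulfate through the metallothionein promoter; on the % scale 0 is the no-effect control and ±100 the full control effect; nearly all actives have a fitted effect of over 50% in size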
# ClpP mod: qHTS Assay for Activators of ClpP | ATP-dependent Clp protease proteolytic subunit (Bacillus subtilis (strain 168)), P80244 | Potency, µM (titrated, usually from 57.5 µM), for inactives: at the highest dose activity change, negative = active | 1.9% of 340,000 active | purified B. subtilis ClpP, FRET peptide cleavage, 20 min | AID 651965, 2013; active means well fitted falling curve with a large enough effect; inconclusive means small, poorly fitted or top-dose-only effect; inactive means no such curve, though single readings can be large or run the other way; further: the source files actives as falling curves though it sought activators and does not explain the sign; nearly all actives have a fitted effect of over 65% in size
#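 Buffer: 100 mM Tris/HCl pH8, 100 mM KCl, 0.05% low protease BSA, 2.5% glycerol, 0.01% Tween-20. ClpP 10 microg/mL final; 20 min RT; delta FRET normalized to ADEP and DMSO controls.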
# Sfp PPTase inh: Sfp phosphopantetheinyl transferase inhibition. Q9F4F7. Biochemical Sfp PPTase activity, qHTS. Potency, µM, for inactives: largest response in the series, negative = inhibition, actives largely listed as inhibitors. 3.5% of 310,000 active. AID 1490;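 further: the enzyme is Sfp with the accession as filed and its product quenches rhodamine fluorescence; 0% = enzyme reaction without inhibitor and -100% = no enzyme wells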
#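 Step 1, compound plus 15 nM Sfp-PPTase, 15 min, room temperature. Step 2, add rhodamine-CoA (5 uM) and BHQ-2-YbbR (12.5 uM). Step 3, read 525/598 nm fluorescence at 0 and 30 min.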
# Epigenetic derep: regulators of epigenetic silencing causing reporter derepression in mouse cells; murine LDR cells, GFP reporter derepression, 30 h; Potency, µM (doses to about 53.9 µM), without a hit: at the highest dose GFP activation, actives largely listed as activators; 0.2% of 280,000 active; AID 1865; further: % of control where 0% means no effect; nearly all actives have a fitted effect of over 60% in size
#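 Derepression of a silenced CMV-GFP reporter in murine LDR cells is scored by enumerating GFP-positive cells with a laser-scanning microplate cytometer after 30 hours of treatment at 37 C.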
# PINK1 expr mod: PINK1 expression modulation; PINK1 immunofluorescence, high-content cytometry, 24 h; Potency, µM (top dose mostly 76.6 µM), inactives show at the highest dose activation (PINK1 increase), actives largely listed as activators; 0.2% of 410,000 active; AID 624263; active means well fitted activation curve with a large enough effect; inconclusive means small, poorly fitted or top-dose-only effect; cell line not stated here; further: % of control where 0% means no effect; nearly all actives have a fitted effect of over 65% in size
#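 Decision-based qHTS: stable cells, 24 h exposure to five compound concentrations, CCCP as control. Fixed cells stained for PINK1 plus nuclear, mitochondrial and cell markers, cytometer read.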
# RORgamma inh: inhibitors of mouse ROR gamma transcriptional activity; P51450; Drosophila S2 Gal4-RORgamma UAS-luciferase reporter, 20 h; Potency, µM (highest dose often 53.6 µM), for inactives: at the top dose activity change, negative = inhibition, actives largely listed as inhibitors; 5.4% of 310,000 active; further: on the % scale 0 is the no-effect control and ±100 the full control effect; nearly all actives have a fitted effect of over 60% in size
#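 Drosophila Schneider cells stably carrying a metallothionein-driven Gal4 DBD–ROR gamma fusion and a UAS-Photinus luciferase reporter were exposed to compound for 1 hr, then induced with copper sulfate (700 uM final) for 20 hr at ambient temperature before luminescence reading.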
# * = called active by the depositor; ? = inconclusive; . = not tested or not shown; ! = not confirmed by another sample; [ ] = remark or other dose. Unless noted, the call rests on the fitted dose curve; in most records, active means well fitted curve in the direction sought with a large enough effect; inconclusive means small, poorly fitted or top-dose-only effect, or another doubt; inactive means no such curve, though single readings can be large; an effect the other way counts as inactive or inconclusive. Potency means the concentration at half of the fitted maximal effect.
SMILES,Gal4-VP16 FLuc,ClpP mod,Sfp PPTase inh,Epigenetic derep,PINK1 expr mod,RORgamma inh
CC1CC2CC(=O)C3CCCN4CCCC2[C@]34C1 (stereo partly specified),3.1%,.,15.0%,-1.7%,-1.0%,-6.4%
C/C1=C\[C@@H](C)C/C=C/[C@H]2[C@@H]3O[C@]3(C)[C@@H](C)[C@H]3[C@H](Cc4c[nH]c5ccccc45)NC(=O)[C@]32C(=O)/C=C/C(=O)[C@@H]1O,11.2µM*,-1.7%,12.6µM*,?,-0.9%,5.62µM*
O=C1CCCC2C3CC(CN12)C1CCCCN1C3 (stereo unspecified),3.4%,.,-8.0%,-1.6%,1.2%,-8.9%
C=Cn1ccnc1P(=S)(c1c(C)nn(-c2ccccc2)c1C)c1nccn1C=C,-9.0%,1.3%,-2.6%,-0.7%,2.7%[38.3 µM],2.3%
O=[N+]([O-])c1ccc(C(=Nc2ccccc2)N2CC2)cc1,.,2.3%,.,.,-1.8%,.
Clc1nc(Cl)nc(Nc2ccccc2Cl)n1,-3.2%,.,.,.,.,-14.0%
C=C(Cl)Cl,1.3%,.,.,.,.,15.2%
CC/C=C\C/C=C\C/C=C\C/C=C\C/C=C\CCCC(N)=O,6.9%,.,-10.3%,-1.1%,.,-16.0%
COc1ccc(CN2C(=O)NC(=O)/C(=C/c3ccc([N+](=O)[O-])s3)C2=O)cc1,-19.1%,.,20µM*,?,12.8%,5.8%
COCCOC(=O)c1c(N)n(Cc2ccccc2)c2nc3ccccc3nc12,9.2%,69.8%,-11.2%,-1.0%,-0.4%,16.1%
CCCc1cc2c(n1Cc1ccco1)C(C)C1CN(C(=O)c3ccccc3)C(C)(C(=O)OC)C21 (stereo unspecified),4.4%,.,31.6µM*,1.6%,.,18.8%
O=C1NC(=S)NC(=O)C1C/C=C/c1ccccc1,-1.4%,0.8%,44.7µM*,2.8%,4.0%[38.3 µM],-15.1%
COCC(C)OC(=O)c1c(N)n(Cc2ccco2)c2nc3ccccc3nc12 (stereo unspecified),-2.3%,?,31.6µM*,-1.1%,7.1%,?
CC[C@]12CCCN3CCC4(c5ccccc5NC4C(C(=O)O)C1)C32 (stereo partly specified),-11.0%,.,-14.1%,-0.1%,.,-28.0%
COc1cccc(C(=O)C2CCCN(Cc3ccon3)C2)c1 (stereo unspecified),-23.5%,.,16.9%,1.1%,-1.4%,-6.6%
Nc1ccccc1C(=O)OCC(=O)Nc1ccc(Br)cc1F,14.6%,28.2µM*,0.4%,-0.2%,3.2%[38.3 µM],?
Cc1ccnc(-n2c(C)cc(C=C3C(=O)N(C)C(=S)N(C)C3=O)c2C)c1,-8.5%,-8.6%,50.1µM*,-0.9%,-0.9%,-10.9%
O=C1NC(=O)N(c2ccccc2)C(=O)/C1=C/c1ccoc1,-5.8%,.,?,-2.9%,2.5%,34.0%
CCOC(=O)c1c(N)n(Cc2ccco2)c2nc3ccccc3nc12,-7.3%,5.4%,?,-2.9%,3.5%,25.7%
COc1ccc(CC2NCC(O)C2OC(C)=O)cc1 (stereo unspecified),0.0794µM*,0.1%,-4.7%,-0.2%,-1.3%,?
FC(Cl)(Cl)Cl,-1.7%,.,.,.,.,7.2%
ClCCN(CCCl)c1ccc(/C=C/c2ccnc3ccccc23)cc1,.,-5.1%,.,.,1.8%,.
CN1CCN(C(=S)c2ccc([N+](=O)[O-])cc2)CC1,4.0%,2.2%,12.6µM*,-1.0%,-1.0%,3.9%
CC(C)(C)c1cc([N+](=O)[O-])cc(C(C)(C)C)c1O,4.47µM*,2.6%,1.5%,-2.1%,5.01µM*,14.1µM*
Cc1cccc(N2C(=O)NC(=O)/C(=C\c3cnc(-c4ccccc4)nc3)C2=O)c1,-22.6%,-3.8%,?,0.0%,-0.3%,20.0%
SMILES,Gal4-VP16 FLuc,ClpP mod,Sfp PPTase inh,Epigenetic derep,PINK1 expr mod,RORgamma inh
CCOC(=O)/C(C#N)=C1/SC(C)C(=O)N1c1ccc(Br)cc1 (stereo unspecified),-23.8%,-1.1%,5.8%,-1.2%,4.0%,11.2µM*
C[C@@]12CCC3C(CCC4=CC(=O)CC[C@]43C)C1CCC2O (stereo partly specified),-6.9%,.,-20.1%,4.0%,-1.0%,9.6%
Cc1cc(/C=C2\C(=O)NC(=O)N(c3ccc(Cl)cc3)C2=O)c(C)n1-c1cccc(C(=O)O)c1,1.8%,-3.5%,-8.9%,.,-0.6%,-1.3%
Cc1ccc(S(=O)(=O)NN)c(C)c1N1CCCC1=O,1.3%,-1.8%,56.2µM*,0.1%,0.6%,2.9%
CC#C[C@]1(O)CC[C@H]2C3C=C(C)C4=CC(=O)C=C[C@]4(C)[C@H]3[C@@H](O)C[C@@]21C (stereo partly specified),2.2%,.,1.7%,.,.,41.6%
CCC1(CC)CCNC1=O,0.1%,.,-3.0%,.,.,-0.6%
COc1ccc(CC(=O)NC(=S)NNC(=O)COc2c(C)cccc2C)cc1,-22.3%,1.0%,2.3%,-1.0%,9.2%,12.6µM*
CCn1c(O)c(C=Nc2ccc(N3CCOCC3)cc2)c(=O)n(CC)c1=S,-3.2%,0.4%,-17.2%,1.9%,6.9%,?
C=C1[C@@H](O)C2C=CC[C@H](C)C(=O)[C@@](C)(O)C=C[C@@H](OC(C)=O)[C@@]23C(=O)N[C@H](Cc2ccccc2)[C@@H]3[C@@H]1C (stereo partly specified),9.7%,.,-14.5%,-1.6%,.,?
c1cc[n+]2c(c1)-c1cccc[n+]1CC2,-6.2%,.,20.6%,.,.,-26.7%
CCOc1ccc(N2C(=O)NC(=O)/C(=C\c3ccc(N4CCOCC4)cc3C)C2=O)cc1,-3.3%,.,39.8µM*,?,3.2%,23.8%
NCC(=O)c1ccc(Cl)c(Cl)c1,.,-2.6%,.,.,.,.
Cc1cc(C)cc(-n2c(C)cc(/C=C3\C(=O)NC(=O)N(C)C3=O)c2C)c1,1.3%,0.2%,-1.2%,-1.3%,2.8%,-3.5%
COc1ccc(N2C(=O)NC(=O)/C(=C/c3ccc(N4CCOCC4)cc3)C2=O)cc1,25.1%,.,50.1µM*,0.5%,.,10.1%
Cc1cccc(N2C(=O)NC(=O)/C(=C/c3ccc(N4CCOCC4)cc3)C2=O)c1,5.0%,-3.1%,50.1µM*,-1.4%,1.8%,34.6%
CCn1c(O)c(/C=N/NC(=O)c2ccccc2)c(=O)[nH]c1=S,?,-2.8%,30.6%,-0.9%,0.1%,7.08µM*
Cc1ccc(N2C(=O)/C(=C/c3ccc(CN(CCC#N)S(C)(=O)=O)o3)C(=O)NC2=S)cc1,-0.8%,-3.5%,20µM*,-1.1%,1.0%,-0.8%
CN(C)c1ccc(/C=C/c2cc[n+](C)c3ccccc23)cc1,0.0%[10 µM],0.7%,56.2µM*,-1.3%,25.1µM*,18.5%
COc1ccc(C=C2C(=O)N(C)C(=O)N(C)C2=O)cc1CSc1ccccn1,9.4%,12.3%,44.7µM*,-1.2%,4.5%,-3.6%
